# Assay results from PubChem BioAssay.
# Molecular target: PEG-3 (UniProt Q6IN02)
# Assay: Peg3 promoter luciferase inhibitors, potency, dose response, cell-based, HeLa, CREF/GAPDH counter-screen panel (AID 624167)
# Conditions: CREF/GAPDH counter-screens; HeLa PEG-Prom luciferase reporter, overnight, run 1, dose range 1, at 100 µM (top of the series) unless noted
# Chain of PEG-3 (Q6IN02 whole entry, looked up): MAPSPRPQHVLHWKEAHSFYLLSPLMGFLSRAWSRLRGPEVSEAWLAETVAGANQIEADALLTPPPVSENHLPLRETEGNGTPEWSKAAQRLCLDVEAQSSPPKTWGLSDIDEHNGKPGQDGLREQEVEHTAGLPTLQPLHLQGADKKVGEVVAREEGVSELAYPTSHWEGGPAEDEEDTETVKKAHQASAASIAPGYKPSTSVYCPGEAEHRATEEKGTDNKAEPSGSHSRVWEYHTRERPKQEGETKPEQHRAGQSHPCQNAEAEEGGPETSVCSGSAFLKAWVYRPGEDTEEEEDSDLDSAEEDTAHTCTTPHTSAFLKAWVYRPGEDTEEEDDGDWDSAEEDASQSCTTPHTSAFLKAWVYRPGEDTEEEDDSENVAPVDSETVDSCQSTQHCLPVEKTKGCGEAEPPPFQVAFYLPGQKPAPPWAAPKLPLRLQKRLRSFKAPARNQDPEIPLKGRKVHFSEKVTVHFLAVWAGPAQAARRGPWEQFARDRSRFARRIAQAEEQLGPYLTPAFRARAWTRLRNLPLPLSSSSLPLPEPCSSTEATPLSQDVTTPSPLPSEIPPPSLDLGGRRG
row,SMILES,inhibition
1,Cc1nn(-c2ccccc2)c2c1C(c1ccc([N+](=O)[O-])cc1)N1C(=N2)C(=O)Nc2ccccc21 (stereo not given),10.2%
2,COc1cccc(C(=O)O/N=C(\N)c2ccccn2)c1,102%
3,COCc1ccc(CN2CCC(C(=O)Nc3cccc(-c4cccc(Cl)c4)c3)CC2)o1,97.5%
4,CCN(c1ccccc1)S(=O)(=O)c1ccc(C(=O)N(CCCN(C)C)c2nc3cc4c(cc3s2)OCO4)cc1,97.6%
5,Cc1ccc(NS(=O)(=O)c2cc3c4c(cccc4c2)C(=O)NC3=O)cc1C,71.4%
6,CCN1CCc2c(sc(NC(=O)c3ccc(S(=O)(=O)N4CCCCCC4)cc3)c2C(=O)NC)C1,94.4%
7,c1ccc(CN=C(NCc2ccccc2)NCc2ccccc2)cc1,99.7%
8,CN(CC(=O)Nc1ccc(Cl)c(C(F)(F)F)c1)C(=O)c1cc(-c2ccncc2)nc2ccccc12,102%
9,CC1(C)CC(NCCN2CCN(C3=CC(=C(C#N)C#N)CC(C)(C)C3)CC2)=CC(=C(C#N)C#N)C1,19.6%
10,CC1=CC(C)[C@H](/C=N/n2c(=O)[nH]c3c([nH]c4ccc(Br)cc43)c2=O)C(C)C1 (stereo not given in full),12.7%
11,Cc1ccc(C)c(OCC(O)CN2CCC(CN3C(=O)c4cccc5cccc(c45)C3=O)CC2)c1 (stereo not given),99.2%
12,COc1ccc2c(c1)C=C([C@@H]1C[C@H]3CN(c4ccccc4)C(=O)[C@]34CCCN14)CO2,65.2%
13,COc1ccc2sc(N(CCCN(C)C)C(=O)c3ccc(S(=O)(=O)N4CCCc5ccccc54)cc3)nc2c1,98.4%
14,O=C(C[n+]1ccc(-c2cc(C(=O)Nc3cccc(C(F)(F)F)c3)c3ccccc3n2)cc1)c1cccc([N+](=O)[O-])c1,101%
15,COc1cc(NC(=O)Nc2nc(C(N)CCc3ccccc3)cs2)cc(OC)c1OC (stereo not given),99.2%
16,O=C(c1ccoc1)N1CCN(c2cc(-c3ccccc3)nc3cc(-c4ccccc4)nn23)CC1,58.2%
17,CCc1ccc(NC(=O)CSc2nc3ccccc3c(=O)n2CCCN2CCC(C)CC2)cc1,99.2%
18,Cc1ccccc1NC(=O)C(=Cc1ccc(C(=O)O)cc1)C(=O)Nc1ccccc1C,90.3%
19,CCCC(=O)NC(c1cccc([N+](=O)[O-])c1)c1ccc2cccnc2c1O (stereo not given),"75.7% [run 1, dose range 1, at 50 µM]"
20,Oc1c(Cl)cc(Cl)c2cccnc12,80.8%

row,SMILES,inhibition
1,NC(N)=N/N=C/c1ccc(Cl)cc1Cl,97.7%
2,COc1cc(OC)c(OC)cc1CCC(C)NCCC(c1ccccc1)c1ccccc1 (stereo not given),100%
3,O=C(Nc1ccccc1)c1nc[nH]c1C(=O)NCCCCNC(=O)c1[nH]cnc1C(=O)Nc1ccccc1,22.3%
4,COc1ccc(CC(N)c2csc(NC(=O)Nc3cc(OC)ccc3OC)n2)cc1 (stereo not given),94.3%
5,COc1cc(NC(=O)c2cccc(C)c2)ccc1NC(=O)c1cc2ccccc2o1,"76.6% [run 1, dose range 1, at 50 µM]"
6,CCc1nc(Nc2ccc(N3CCN(C(C)=O)CC3)cc2)c2oc3ccccc3c2n1,101%
7,Cc1cc(C(=O)CN2C(=O)c3ccccc3S2(=O)=O)c(C)n1C(C)C,101%
8,COc1ccc(OC)c(-c2cc(C(=O)N3CCN(c4ncccn4)CC3)c3ccccc3n2)c1,54.9%
9,CN(C)CCNc1ccc2nnn3c4ccc(O)cc4c(=O)c1c23,102%
10,COc1ccc(CN2CCN(C(=O)c3cc(-c4cccnc4)nc4ccc(Cl)cc34)CC2)c(OC)c1OC,74.9%
11,O/N=C(\c1ccc(Cl)cc1Cl)c1ncc(C(F)(F)F)cc1Cl,86%
12,O=C(NC1=C(NC2CCS(=O)(=O)C2)C(=O)c2ccccc2C1=O)c1ccccc1 (stereo not given),102%
13,CN1CCC(NC(=O)c2cc(-c3cccc(Br)c3)nc3ccccc23)CC1,100%
14,Fc1ccc([C@@H]2CCNC[C@H]2COc2ccc3c(c2)OCO3)cc1,102%
15,CCN(CCN(C)C)C(=O)C1CCN(S(=O)(=O)c2c(C)noc2/C=C/c2ccccc2F)CC1,90.8%
16,CCN1CCN(Cc2c(O)ccc3c2O/C(=C\C=C\c2ccccc2)C3=O)CC1,99.1%
17,CC1CCCCN1CCNC(=O)c1ccc2c(=O)n(Cc3ccc(Cl)cc3)c(=S)[nH]c2c1 (stereo not given),101%
18,COC(=O)Cc1[nH]n(-c2nc3ccccc3s2)c(=O)c1C(C)=Nc1ccc(Cl)cc1,88.1%
19,CC1(Cc2ccc(Cl)c(Cl)c2)C(=O)Nc2ccc(S(=O)(=O)NC3CCCCC3)cc21 (stereo not given),92.8%
20,C[C@@H]1[C@H]2[C@@H]3CC[C@@H](C3)[C@H]2CN[C@H]1c1cn(Cc2ccccc2)c2ccccc12,99.2%

# Molecular target: PEG-3 (UniProt Q6IN02)
# Assay: as above
# Conditions: CREF/GAPDH counter-screens; HeLa PEG-Prom luciferase reporter, overnight, run 2, dose range 1, at 100 µM (top of the series) unless noted
row,SMILES,inhibition
1,Cc1nn(-c2ccccc2)c2c1C(c1ccc([N+](=O)[O-])cc1)N1C(=N2)C(=O)Nc2ccccc21 (stereo not given),2.44%
2,COc1cccc(C(=O)O/N=C(\N)c2ccccn2)c1,95.8%
3,COCc1ccc(CN2CCC(C(=O)Nc3cccc(-c4cccc(Cl)c4)c3)CC2)o1,99%
4,CCN(c1ccccc1)S(=O)(=O)c1ccc(C(=O)N(CCCN(C)C)c2nc3cc4c(cc3s2)OCO4)cc1,99%
5,Cc1ccc(NS(=O)(=O)c2cc3c4c(cccc4c2)C(=O)NC3=O)cc1C,66.9%
6,CCN1CCc2c(sc(NC(=O)c3ccc(S(=O)(=O)N4CCCCCC4)cc3)c2C(=O)NC)C1,94.9%
7,c1ccc(CN=C(NCc2ccccc2)NCc2ccccc2)cc1,102%
8,CN(CC(=O)Nc1ccc(Cl)c(C(F)(F)F)c1)C(=O)c1cc(-c2ccncc2)nc2ccccc12,98.9%
9,CC1(C)CC(NCCN2CCN(C3=CC(=C(C#N)C#N)CC(C)(C)C3)CC2)=CC(=C(C#N)C#N)C1,44%
10,CC1=CC(C)[C@H](/C=N/n2c(=O)[nH]c3c([nH]c4ccc(Br)cc43)c2=O)C(C)C1 (stereo not given in full),"77.5% [run 2, dose range 1, at 12.5 µM]"
11,Cc1ccc(C)c(OCC(O)CN2CCC(CN3C(=O)c4cccc5cccc(c45)C3=O)CC2)c1 (stereo not given),96.1%
12,COc1ccc2c(c1)C=C([C@@H]1C[C@H]3CN(c4ccccc4)C(=O)[C@]34CCCN14)CO2,74%
13,COc1ccc2sc(N(CCCN(C)C)C(=O)c3ccc(S(=O)(=O)N4CCCc5ccccc54)cc3)nc2c1,102%
14,O=C(C[n+]1ccc(-c2cc(C(=O)Nc3cccc(C(F)(F)F)c3)c3ccccc3n2)cc1)c1cccc([N+](=O)[O-])c1,102%
15,COc1cc(NC(=O)Nc2nc(C(N)CCc3ccccc3)cs2)cc(OC)c1OC (stereo not given),97.7%
16,O=C(c1ccoc1)N1CCN(c2cc(-c3ccccc3)nc3cc(-c4ccccc4)nn23)CC1,66%
17,CCc1ccc(NC(=O)CSc2nc3ccccc3c(=O)n2CCCN2CCC(C)CC2)cc1,101%
18,Cc1ccccc1NC(=O)C(=Cc1ccc(C(=O)O)cc1)C(=O)Nc1ccccc1C,101%
19,CCCC(=O)NC(c1cccc([N+](=O)[O-])c1)c1ccc2cccnc2c1O (stereo not given),98.9%
20,Oc1c(Cl)cc(Cl)c2cccnc12,80.6%

row,SMILES,inhibition
1,NC(N)=N/N=C/c1ccc(Cl)cc1Cl,99.1%
2,COc1cc(OC)c(OC)cc1CCC(C)NCCC(c1ccccc1)c1ccccc1 (stereo not given),96.7%
3,O=C(Nc1ccccc1)c1nc[nH]c1C(=O)NCCCCNC(=O)c1[nH]cnc1C(=O)Nc1ccccc1,59.3%
4,COc1ccc(CC(N)c2csc(NC(=O)Nc3cc(OC)ccc3OC)n2)cc1 (stereo not given),98.7%
5,COc1cc(NC(=O)c2cccc(C)c2)ccc1NC(=O)c1cc2ccccc2o1,"94.6% [run 2, dose range 1, at 50 µM]"
6,CCc1nc(Nc2ccc(N3CCN(C(C)=O)CC3)cc2)c2oc3ccccc3c2n1,99.9%
7,Cc1cc(C(=O)CN2C(=O)c3ccccc3S2(=O)=O)c(C)n1C(C)C,94.7%
8,COc1ccc(OC)c(-c2cc(C(=O)N3CCN(c4ncccn4)CC3)c3ccccc3n2)c1,59.3%
9,CN(C)CCNc1ccc2nnn3c4ccc(O)cc4c(=O)c1c23,98%
10,COc1ccc(CN2CCN(C(=O)c3cc(-c4cccnc4)nc4ccc(Cl)cc34)CC2)c(OC)c1OC,83%
11,O/N=C(\c1ccc(Cl)cc1Cl)c1ncc(C(F)(F)F)cc1Cl,97.3%
12,O=C(NC1=C(NC2CCS(=O)(=O)C2)C(=O)c2ccccc2C1=O)c1ccccc1 (stereo not given),99.7%
13,CN1CCC(NC(=O)c2cc(-c3cccc(Br)c3)nc3ccccc23)CC1,101%
14,Fc1ccc([C@@H]2CCNC[C@H]2COc2ccc3c(c2)OCO3)cc1,101%
15,CCN(CCN(C)C)C(=O)C1CCN(S(=O)(=O)c2c(C)noc2/C=C/c2ccccc2F)CC1,97.5%
16,CCN1CCN(Cc2c(O)ccc3c2O/C(=C\C=C\c2ccccc2)C3=O)CC1,101%
17,CC1CCCCN1CCNC(=O)c1ccc2c(=O)n(Cc3ccc(Cl)cc3)c(=S)[nH]c2c1 (stereo not given),99.1%
18,COC(=O)Cc1[nH]n(-c2nc3ccccc3s2)c(=O)c1C(C)=Nc1ccc(Cl)cc1,94.2%
19,CC1(Cc2ccc(Cl)c(Cl)c2)C(=O)Nc2ccc(S(=O)(=O)NC3CCCCC3)cc21 (stereo not given),95.4%
20,C[C@@H]1[C@H]2[C@@H]3CC[C@@H](C3)[C@H]2CN[C@H]1c1cn(Cc2ccccc2)c2ccccc12,102%
